E coli Lon inh – inhibitors of E. coli Lon protease, primary screen, biochemical, fluorescence polarization; 360,000 compounds, 0.42% hits; purified E. coli Lon protease; P0A9M0; inhibition, % at 7.94 µM; in the data active means inhibition above about 13%, passing the limit was not always enough
EBV gp42 inh – Epstein-Barr virus gp42 inhibitors, primary screen, biochemical, uHTS, fluorescence polarization | inhibition, % (tested at 21.74 µM) | Fluorescence polarization binding assay, mP read-out | AID 1085, 2008 | 220,000 compounds, 0.42% hits | Glycoprotein 42 (Epstein-Barr virus (strain AG876)), Q1HVG2; in the data active means inhibition above about 50%
cardiac RTF act – cardiac RTF calcium sensitivity activators, primary screen, biochemical, IANBD-TnC fluorescence, EC20 calcium | IANBD-labeled TnC RTF fluorescence at EC20 calcium; 0% EC20 calcium, 100% full calcium | activation, % at 7.2 µM | 340,000 compounds, 0.24% hits;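 active means activation above the mean over all tested compounds plus 3 SD, cut at about 30% in these data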;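 further: rise in fluorescence read as greater calcium sensitivity of cardiac thin filaments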
Keap1 Nrf2 FP – Keap1-Nrf2 protein-protein interaction inhibitors, primary screen, biochemical, fluorescence polarization, single point | Kelch-like ECH-associated protein 1 (Homo sapiens), Q14145 | inhibition, % at 9.4 µM | 340,000 compounds, 0.15% hits | Keap1 Kelch-Nrf2 peptide fluorescence polarization, 1536-well | AID 504523, 2011; in the data active means inhibition above about 12%;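 further: human Keap1 Kelch domain with fluorescein labeled Nrf2 9mer peptide probe; higher means more block of Keap1 binding to Nrf2 peptide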
Target sequence (Q14145 whole entry, looked up, the tested form may be a part): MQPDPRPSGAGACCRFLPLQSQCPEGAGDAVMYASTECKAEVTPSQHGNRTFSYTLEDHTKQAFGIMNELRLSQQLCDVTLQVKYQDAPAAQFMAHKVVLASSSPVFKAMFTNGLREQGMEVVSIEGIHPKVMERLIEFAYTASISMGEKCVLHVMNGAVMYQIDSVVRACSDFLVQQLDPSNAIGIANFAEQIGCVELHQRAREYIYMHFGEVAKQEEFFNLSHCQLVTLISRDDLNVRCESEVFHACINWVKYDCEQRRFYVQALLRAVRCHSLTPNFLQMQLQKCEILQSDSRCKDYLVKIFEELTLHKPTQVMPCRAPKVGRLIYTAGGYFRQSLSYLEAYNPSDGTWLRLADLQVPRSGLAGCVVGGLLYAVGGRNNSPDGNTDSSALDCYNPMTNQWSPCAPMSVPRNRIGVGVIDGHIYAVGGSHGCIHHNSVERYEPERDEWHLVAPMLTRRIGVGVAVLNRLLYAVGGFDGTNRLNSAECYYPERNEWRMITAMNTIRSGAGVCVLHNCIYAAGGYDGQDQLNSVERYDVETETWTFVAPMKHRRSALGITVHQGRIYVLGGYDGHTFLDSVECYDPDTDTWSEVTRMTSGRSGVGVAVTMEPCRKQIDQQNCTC
LANA DNA inh – inhibitors of KSHV C-LANA binding to DNA, primary screen, biochemical, fluorescence polarization, FAM-LBS DNA, MBP-C-LANA, single point | Kaposi's sarcoma herpesvirus LANA C-terminal domain (residues 932-1162) DNA binding | inhibition, % at 9 µM | 340,000 compounds, 0.078% hits;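 active means highest replicate inhibition at or above 60% at 9 µM, even if other replicates fall short; inactive means all replicates below 60% inhibition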
RTF Ca sens inh – cardiac RTF calcium sensitivity inhibitors, primary screen, biochemical, IANBD-TnC fluorescence, EC70 calcium; Troponin I, cardiac muscle (Homo sapiens) + Troponin T, cardiac muscle (Homo sapiens) + …; IANBD-labeled cardiac RTF, Ca2+ fluorescence; inhibition, % at 7.15 µM; 340,000 compounds, 0.12% hits; AID 493244, 2011;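 active means inhibition above the mean inhibition of all tested compounds plus 3 SD, cut at about 17% in these data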;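 further: assay run at fixed EC70 calcium of 1.6 mM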
A number is an active result; - = inactive; ? = inconclusive; . = no result given; + = active, no number. Most compounds without a hit are left out; they make up all but 0.98% or so of the library.

SMILES	E coli Lon inh	EBV gp42 inh	cardiac RTF act	Keap1 Nrf2 FP	LANA DNA inh	RTF Ca sens inh
O=c1oc2c(O)c(O)cc3c(=O)oc4c(O)c(O)cc1c4c23	-	86	-	-	127	102
CS(=O)(=O)c1ccc(Cl)c(NC(=O)CN2CCN(S(=O)(=O)/C=C/c3ccccc3)CC2)c1	-	.	-	-	-	-
COc1ccc(CNC(=O)c2ccc(S(=O)(=O)N3CC(C)CC(C)C3)cc2)cc1OC (configuration not stated)	-	.	-	-	-	-
CCOc1ccc(Nc2ccc(N)c(S(=O)(=O)O)c2)cc1	-	.	-	-	88	-
COC(=O)c1ccc(S(=O)(=O)N2C3CCC2CC(NC(=O)NC2CCCCC2)C3)cc1 (configuration not stated)	-	-	-	-	-	-
CCN1C(=O)/C(=C/c2ccc(N3CCCC3)cc2)NC1=S	-	-	151	-	-	-
Cc1cccc(-n2c(C)cc(C=C3C(=O)c4ccccc4C3=O)c2C)c1	-	-	62	-	-	-
CCN(CC)C(=O)[C@H]1C[C@H](CC(=O)NCCc2ccccn2)C(=O)N2CCc3c([nH]c4cc(-c5ccco5)ccc34)[C@]12C	-	.	-	+	-	-
COc1ccc(C)cc1S(=O)(=O)NCC(c1ccco1)N1CCc2ccccc2C1 (configuration not stated)	-	.	-	-	-	-
COc1ccccc1NS(=O)(=O)c1ccc(C)c(C(=O)NCC(c2cccs2)N2CCOCC2)c1 (configuration not stated)	-	.	-	-	-	-
COc1ccc(Cn2c3ccc(OC)cc3c3nc4ccccc4nc32)cc1	-	67	-	-	-	-
N#CC1=C(N)C(C#N)(C#N)[C@H](c2ccoc2)[C@H]2CN(Cc3ccccc3)CC=C12	-	90	31	-	-	-
CN1CC=C2C(C#N)=C(N)C(C#N)(C#N)C(c3cccc(Cl)c3Cl)C2C1 (configuration not stated)	-	86	-	-	-	-
CN(C)c1ccc(C(=O)/C=C/c2cccnc2)cc1	-	.	-	-	-	-
CN(C)c1ccc(/C=C2\SC(N3CCCCC3)=NC2=O)cc1	-	.	40	-	-	-
C[C@@H]1CN([C@H](C)CO)C(=O)c2cc(Br)cnc2O[C@H]1CN(C)C(=O)Nc1ccccc1F	-	.	.	.	.	.
COc1ccc(-c2ccc(N3C(c4ccsc4)=Cc4ccc(F)cc4C3c3c[nH]c4ccccc34)cc2)cc1 (configuration not stated)	-	.	.	.	.	.
CN1C(=O)/C(=C2\SC(=S)N(CCCCCC(=O)O)C2=O)c2ccccc21	-	73	-	-	-	-
C[n+]1ccc2[nH]c3ccccc3c2c1	-	.	.	.	.	.
O=C(CN1CCN(Cc2ccc3c(c2)OCO3)CC1)Nc1ccc(F)cc1	-	-	-	-	-	-
CCOC(=O)CCNC(=O)Nc1cc2nc(C)n(Cc3cccc(Cl)c3)c2nc1C	-	.	-	-	-	-
O=C(CN1CCN(CC(=O)Nc2ccccc2Cl)CC1)NCC1(N2CCOCC2)CCCCC1	-	.	-	-	-	-
CC1=CC(=C(C#N)c2nc3ccccc3s2)C=C(C)N1Cc1ccco1	-	157	-	-	-	-
Cc1cc(CSc2ccc(Cl)cc2)ccc1N	-	.	-	-	-	-
CCN(CC)C(=O)c1ccc(/C=C/c2c[nH]c3ccccc23)[n+](C)c1	-	-	140	-	-	-
SMILES	E coli Lon inh	EBV gp42 inh	cardiac RTF act	Keap1 Nrf2 FP	LANA DNA inh	RTF Ca sens inh
CCCc1cc(=O)oc2cc(OCC(=O)NCCN3CCOCC3)c(Cl)cc12	-	.	.	.	.	.
CSC1=NSC2=NC(=O)/C(=C/c3coc4ccccc4c3=O)C(=N)N12	-	74	287	-	-	-
CCOc1ccc(N=C2NC(=O)S/C2=C\c2ccc(N(C)C)cc2)cc1	-	54	-	-	-	-
COc1ccccc1C(=O)NC(=O)COC(=O)C1(C)CC1(Cl)Cl (configuration not stated)	-	.	-	-	-	-
COc1cc(/C=C2\CCC(C)C3=C(c4cc(OC)c(OC)c(OC)c4)C(C#N)=C(N)OC32)cc(OC)c1OC (configuration not stated)	-	.	40	-	-	-
Cc1ccc(NC(=O)C2COc3ccccc3O2)cc1S(=O)(=O)N1CCCCC1 (configuration not stated)	-	.	-	-	-	-
CCc1cc(=O)oc2cc(OC(=O)CN3C(=O)NC4(CCCC4)C3=O)ccc12	-	.	-	-	-	-
COc1ccc(C(=O)NNC(=O)C23CC4CC(CC(C4)C2)C3)c(OC)c1	-	.	-	-	-	-
NC(=O)c1c(N)sc2c1CCCCC2	-	-	30	-	-	-
CCOc1ccccc1NC(=O)COC(=O)C1COc2ccccc2O1 (configuration not stated)	-	.	.	.	.	.
CCCN1C(=O)/C(=C/c2ccc(N3CCOCC3)cc2)NC1=S	-	-	-	-	-	-
Cc1ccc2cc(/C=C3\N=C(c4ccccc4)OC3=O)c(N3CCOCC3)nc2c1	.	158	.	.	.	.
COc1ccc(N(C)C(=O)c2cc3c(s2)-c2ccccc2OC3)c(OC)c1	-	.	-	-	-	-
CC1=CC2=NC(=O)/C(=C/c3coc4ccc(Cl)cc4c3=O)C(=N)N2O1	-	-	58	-	-	-
COc1ccc(OC)c(C(C)NC(=O)C23CC4CC(CC(C4)C2)C3)c1 (configuration not stated)	-	.	-	-	109	-
C=CCn1ccc2c([N+](=O)[O-])cccc2c1=O	-	-	-	-	-	-
O=C(CSc1nnc(Cc2cc(=O)[nH]c(=O)[nH]2)n1-c1ccc(Cl)cc1)NCC1CCCO1 (configuration not stated)	22	-	-	?	-	-
Cc1ccc(NC(=O)Cc2nc(-c3c[nH]c(C(=O)N4CCCC4)c3)cs2)c(C)c1	-	.	-	-	-	-
c1ccc2c3c([nH]c2c1)C1(CCCCC1)NCC3	-	-	-	-	-	-
CC(C)n1cc(/C=C/c2cc[n+](C)cc2)c2ccccc21	-	.	344	-	-	-
N=C1/C(=C\c2coc3ccccc3c2=O)C(=O)N=C2SC=CN12	-	-	81	-	-	-
Cn1c(/N=C/c2c(O)ccc3ccccc23)nc2ccccc21	-	157	-	-	-	-
Cc1ccc(C(=O)/C=C/c2c[nH]c3ccccc23)cc1	-	-	-	-	-	-
O=C(Nc1ccccc1F)c1coc(=O)c(Br)c1	-	-	-	-	87	-
CCN(CC)C(=O)Cn1c(C)c(/C=C/c2cc[n+](C)cc2)c2ccccc21	-	.	87	-	.	-
